Data on eight compounds can be found in PubChem BioAssay (Tox21).

The target in test [1] is Aryl hydrocarbon receptor (Homo sapiens) (UniProt P35869). The experiment in a line: qHTS assay to identify small molecule that activate the aryl hydrocarbon receptor (AhR) signaling pathway (AID 743085). Further: nearly all actives have a fitted effect of over 15% in size. Further: potency means the concentration at half of the fitted maximal effect.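 On activation: HG2L7.5c1 human HepG2 liver cells with stably integrated DRE-driven firefly reporter; series mostly up to about 70 µM.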 The method, boiled down:
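Cell line HG2L7.5c1 (human hepatoma, 20× DRE-luc). Plated, 5 h 37C, compound/DMSO added, 24 h 37C. CellTiter-Fluor 30 min 37C → fluorescence; then ONE-Glo 30 min RT → luminescence.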

Test [2] can be described thus: qHTS assay to identify small molecule that activate the aryl hydrocarbon receptor (AhR) signaling pathway - cell viability counter screen (AID 743086). Further: nearly all actives have a fitted effect of over 45% in size. Further: potency means the concentration at half of the fitted maximal effect. In short, it runs like this:
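HepG2-AhR-luc (HG2L7.5c1) cells, 4000/well, were preincubated 5 h at 37C, exposed to compound in qHTS format for 24 hr at 37C, then given CellTiter-Fluor for 30 min; viability was read as fluorescence in the reporter wells.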

Test [3] is described as follows: qHTS assay to identify small molecule antagonists of the peroxisome proliferator-activated receptor gamma (PPARg) signaling pathway - cell viability counter screen (AID 743194). Further: nearly all actives have a fitted effect of over 55% in size. Further: potency means the concentration at half of the fitted maximal effect. In short, it runs like this:
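PPARg-UAS-bla HEK293H cells were plated, rested 5 h at 37 C, then treated with compounds plus rosiglitazone (50 nM final) for 17 h at 37 C; viability was then read by CellTiter-Glo luminescence after 30 min at room temperature.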
Background: In qHTS, concentration-response curves come from the screen itself.

A short description of test [4]: qHTS assay for small molecule agonists of the antioxidant response element (ARE) signaling pathway - cell viability counter screen (AID 743203; calls by dose curve; further: nearly all actives have a fitted effect of over 55% in size; further: potency means the concentration at half of the fitted maximal effect). In short, it runs like this:
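Parallel cytotoxicity read-out for the ARE-bla screen: HepG2 reporter cells, 16 hrs with compounds, then CellTiter-Glo luminescence.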

Test [5] can be described thus: qHTS assay for small molecule activators of the heat shock response signaling pathway - cell viability counter screen (AID 743209). Further: nearly all actives have a fitted effect of over 50% in size. Further: potency means the concentration at half of the fitted maximal effect. The method, boiled down:
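To flag cytotoxic compounds, HSE-bla HeLa cells plated at 1500 cells/well were dosed for 5 h at 37 C, followed by the reporter FRET read and then CellTiter-Glo, with luminescence recorded 30 min after reagent addition.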

Test [6] can be described thus: qHTS assay to identify small molecule agonists of the peroxisome proliferator-activated receptor delta (PPARd) signaling pathway - cell viability counter screen (AID 743211). Further: nearly all actives have a fitted effect of over 55% in size. Further: potency means the concentration at half of the fitted maximal effect. In short, it runs like this: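 HEK293H PPARd-bla, 3000 cells/well; 5 h preincubation 37C/5% CO2; cpd in DMSO, 17 h 37C; B/G FRET substrate 2 h RT; CellTiter-Glo 30 min RT, luminescence.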
Test [7] in a line: qHTS assay to identify small molecule antagonists of the peroxisome proliferator-activated receptor delta (PPARd) signaling pathway - cell viability counter screen (AID 743213). Further: nearly all actives have a fitted effect of over 50% in size. Further: potency means the concentration at half of the fitted maximal effect. The method, boiled down: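 HEK293H cells with the PPARd UAS-bla reporter, co-treated 17 h at 37 C with compounds and L165041 (300 nM final), were lysed with CellTiter-Glo. Luminescence indicated viable cell content.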

Test [8] can be described thus: qHTS assay to identify small molecule agonists of the farnesoid-X-receptor (FXR) signaling pathway - cell viability counter screen (AID 743218). Further: nearly all actives have a fitted effect of over 45% in size. Further: potency means the concentration at half of the fitted maximal effect. The method, boiled down:
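Same-well cytotoxicity check on FXR-UAS-bla HEK 293T cells: 5 h attachment, 16 h compound at 37 C, CellTiter-Glo luminescence read at room temperature after 30 min.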

The nature of test [9]: qHTS assay to identify small molecule antagonists of the farnesoid-X-receptor (FXR) signaling pathway - cell viability counter screen (AID 743221; active means well fitted cell-killing curve with a large enough effect in the repeat runs, not every such curve was filed as active; further: nearly all actives have a fitted effect of over 50% in size; further: potency means the concentration at half of the fitted maximal effect). The method, boiled down:
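Luminescence from CellTiter-Glo measures cytotoxicity in GeneBLAzer FXR-UAS-bla HEK 293T cells. Cells were exposed to compounds with 50 uM chenodeoxycholic acid (final) for 16 h at 37 C, in wells also used for the reporter readout.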

Test [10] addresses Vitamin D3 receptor (Homo sapiens) (UniProt P11473). Description: qHTS assay to identify small molecule agonists of the vitamin D receptor (VDR) signaling pathway (AID 743222; calls by dose curve). The method, boiled down:
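Using LiveBLAzer B/G FRET detection, agonism was scored in VDR-bla cells exposed overnight (16 h, 37C) to DMSO-dissolved compounds; substrate incubation was 2 h at room temperature.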

Test [11] has the same target. Description: qHTS assay to identify small molecule antagonists of the vitamin D receptor (VDR) signaling pathway (AID 743223; active means well fitted inhibition curve with a large enough effect in the signal ratio in the repeat runs, not every such curve was filed as active; the % refers to the signal ratio; further: potency means the concentration at half of the fitted maximal effect). The method, boiled down:
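Antagonist mode uses 1alpha,25-dihydroxyvitamin D3 at 3 nM final as stimulus. VDR-bla cells receive compounds in DMSO, incubate 16 h at 37C, then a beta-lactamase FRET substrate for 2 h at room temperature before fluorescence measurement.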

A short description of test [12]: qHTS assay to identify small molecule agonists of the vitamin D receptor (VDR) signaling pathway - cell viability counter screen (AID 743224). Further: nearly all actives have a fitted effect of over 50% in size. Further: potency means the concentration at half of the fitted maximal effect. The method, boiled down:
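Counter screen for cytotoxicity: VDR-bla cells at 2,000 cells/well, 16 h compound exposure, then CellTiter-Glo luminescence after the beta-lactamase measurement.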

A short description of test [13]: qHTS assay to identify small molecule antagonists of the vitamin D receptor (VDR) signaling pathway - cell viability counter screen (AID 743225). Further: nearly all actives have a fitted effect of over 50% in size. Further: potency means the concentration at half of the fitted maximal effect. In short, it runs like this: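 Read-out: CellTiter-Glo luminescence measured 30 min after reagent addition at room temperature. Cells were VDR-bla HEK 293T exposed 16 h at 37C, 5% CO2, to compound with 3 nM final calcitriol agonist.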

In test [14] the target is Peroxisome proliferator-activated receptor gamma (Homo sapiens) (UniProt P37231). The experiment in a line: qHTS assay to identify small molecule agonists of the peroxisome proliferator-activated receptor gamma (PPARg) signaling pathway (AID 743094; active means well fitted activation curve with a large enough effect in the signal ratio in the repeat runs, not every such curve was filed as active; the % refers to the signal ratio). In short, it runs like this: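 Fluorescence-based beta-lactamase readout in HEK293H PPARg UAS-bla cells after 17 h compound exposure (37C) and 1 h B/G FRET substrate incubation at room temperature.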
Chain of Peroxisome proliferator-activated receptor gamma (Homo sapiens) (P37231 whole entry, looked up): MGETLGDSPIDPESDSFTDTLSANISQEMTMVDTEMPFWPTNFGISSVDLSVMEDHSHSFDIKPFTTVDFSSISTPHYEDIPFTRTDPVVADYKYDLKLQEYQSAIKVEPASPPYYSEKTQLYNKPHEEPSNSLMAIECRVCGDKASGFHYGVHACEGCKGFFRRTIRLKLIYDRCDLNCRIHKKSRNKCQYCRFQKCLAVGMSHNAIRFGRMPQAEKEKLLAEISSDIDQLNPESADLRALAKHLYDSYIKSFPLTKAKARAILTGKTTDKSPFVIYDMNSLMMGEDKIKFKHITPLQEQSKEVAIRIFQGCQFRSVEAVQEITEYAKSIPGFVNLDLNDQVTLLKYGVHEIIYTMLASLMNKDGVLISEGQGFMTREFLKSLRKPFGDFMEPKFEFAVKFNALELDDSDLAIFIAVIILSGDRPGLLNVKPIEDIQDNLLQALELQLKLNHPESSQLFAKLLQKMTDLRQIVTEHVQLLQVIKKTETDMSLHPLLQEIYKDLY

For test [15] the target is unchanged. The experiment in a line: qHTS assay to identify small molecule antagonists of the peroxisome proliferator-activated receptor gamma (PPARg) signaling pathway (AID 743191; calls by dose curve; further: series mostly up to about 63 µM; nearly all actives have a fitted effect of over 30% in size). In short, it runs like this:
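GeneBLAzer PPARg UAS-bla HEK293H cells carrying a UAS-driven beta-lactamase reporter were plated at 3000 cells/well, preincubated 5 h at 37C, then given compound for 17 h at 37C; LiveBLAzer B/G FRET substrate was read after 1 h at room temperature.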

The nature of test [16]: qHTS assay for small molecule agonists of the antioxidant response element (ARE) signaling pathway (AID 743202; active means well fitted activation curve with a large enough effect in the signal ratio in the repeat runs, not every such curve was filed as active; the % refers to the signal ratio). In short, it runs like this: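 Following a 16 h, 37 C exposure of reporter HepG2 cells (ARE-driven beta-lactamase, 2,000 cells/well) to compounds, FRET substrate was applied for 2 h at room temperature and fluorescence intensity recorded.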
A short description of test [17]: qHTS assay for small molecule activators of the heat shock response signaling pathway (AID 743210; active means well fitted activation curve with a large enough effect in the signal ratio in the repeat runs, with a control signal flat, not every such curve was filed as active; the % refers to the signal ratio; further: series mostly up to about 63 µM). In short, it runs like this:
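Heat shock element–beta-lactamase HeLa reporter cells; qHTS with compounds for 5 h at 37 C; detection by FRET substrate fluorescence after 2.5 h at RT.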

For test [18], the target named is Peroxisome proliferator-activated receptor delta (Homo sapiens) (UniProt Q03181). Description: qHTS assay to identify small molecule agonists of the peroxisome proliferator-activated receptor delta (PPARd) signaling pathway (AID 743212; calls by dose curve). In short, it runs like this: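 Beta-lactamase reporter read by fluorescence (LiveBLAzer B/G FRET, 2 h, room temperature). Test agents, in DMSO, incubated at 37 C with PPARd-bla HEK293H cells.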
Chain of Peroxisome proliferator-activated receptor delta (Homo sapiens) (Q03181 whole entry, looked up): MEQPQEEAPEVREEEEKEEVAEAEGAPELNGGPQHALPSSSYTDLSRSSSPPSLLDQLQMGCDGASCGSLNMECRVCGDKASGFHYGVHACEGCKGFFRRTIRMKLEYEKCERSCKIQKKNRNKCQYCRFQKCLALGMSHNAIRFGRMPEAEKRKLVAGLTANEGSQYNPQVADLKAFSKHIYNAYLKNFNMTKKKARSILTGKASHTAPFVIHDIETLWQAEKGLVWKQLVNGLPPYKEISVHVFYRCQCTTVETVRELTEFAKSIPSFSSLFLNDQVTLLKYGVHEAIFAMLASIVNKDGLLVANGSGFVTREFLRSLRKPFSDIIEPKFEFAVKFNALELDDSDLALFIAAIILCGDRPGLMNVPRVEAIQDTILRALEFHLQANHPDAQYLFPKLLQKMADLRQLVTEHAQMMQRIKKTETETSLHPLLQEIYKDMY

The target in test [19] is Bile acid receptor (Homo sapiens) (UniProt Q96RI1). The experiment in a line: qHTS assay to identify small molecule antagonists of the farnesoid-X-receptor (FXR) signaling pathway (AID 743217; active means well fitted inhibition curve with a large enough effect in the signal ratio in the repeat runs, not every such curve was filed as active; the % refers to the signal ratio). The method, boiled down: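 Quantitative HTS, beta-lactamase reporter format: FXR-UAS-bla HEK 293T cells co-treated 16 h at 37 °C with compounds and 50 uM final chenodeoxycholic acid, then read by B/G FRET fluorescence.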
Chain of Bile acid receptor (Homo sapiens) (Q96RI1 whole entry, looked up): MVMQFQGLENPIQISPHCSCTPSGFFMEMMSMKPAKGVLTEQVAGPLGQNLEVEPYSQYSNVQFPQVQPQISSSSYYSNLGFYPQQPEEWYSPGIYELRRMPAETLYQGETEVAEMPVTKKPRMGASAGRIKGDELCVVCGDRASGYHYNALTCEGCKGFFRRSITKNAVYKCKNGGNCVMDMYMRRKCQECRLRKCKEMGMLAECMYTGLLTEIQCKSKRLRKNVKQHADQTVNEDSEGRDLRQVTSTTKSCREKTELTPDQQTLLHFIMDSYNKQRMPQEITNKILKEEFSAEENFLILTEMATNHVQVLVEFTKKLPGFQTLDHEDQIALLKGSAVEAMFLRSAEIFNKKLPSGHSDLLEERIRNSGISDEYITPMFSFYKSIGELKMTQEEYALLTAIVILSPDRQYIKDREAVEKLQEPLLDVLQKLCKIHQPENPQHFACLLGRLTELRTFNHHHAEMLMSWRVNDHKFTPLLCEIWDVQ

Test [20] shares this target. The experiment in a line: qHTS assay to identify small molecule agonists of the farnesoid-X-receptor (FXR) signaling pathway (AID 743220; active means well fitted activation curve with a large enough effect in the signal ratio in the repeat runs, not every such curve was filed as active; the % refers to the signal ratio). The method, boiled down:
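FXR-UAS-bla HEK 293T cells carrying a UAS-driven beta-lactamase reporter were plated for 5 h at 37C/5% CO2, then exposed to DMSO-dissolved Tox21 10K compounds for 16 h at 37C. A LiveBLAzer B/G FRET substrate was loaded for 2 h at room temperature before fluorescence reading.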

“And” between values parts separate entries of the source, which are not always exact repeats. Equal entries are not always repeated. Results filed as inconclusive are left out. Where a structure was tested more than once in an assay, its records may differ in their call. The source made the active and inactive calls. Unless noted, the call rests on the fitted dose curve; in most records, active means well fitted curve in the direction sought with a large enough effect in the repeat runs; inconclusive means weak or mixed curves; inactive means no such curve, though single readings can be large; an effect the other way counts as inactive or inconclusive.

Chain of Aryl hydrocarbon receptor (Homo sapiens) (P35869 whole entry, looked up): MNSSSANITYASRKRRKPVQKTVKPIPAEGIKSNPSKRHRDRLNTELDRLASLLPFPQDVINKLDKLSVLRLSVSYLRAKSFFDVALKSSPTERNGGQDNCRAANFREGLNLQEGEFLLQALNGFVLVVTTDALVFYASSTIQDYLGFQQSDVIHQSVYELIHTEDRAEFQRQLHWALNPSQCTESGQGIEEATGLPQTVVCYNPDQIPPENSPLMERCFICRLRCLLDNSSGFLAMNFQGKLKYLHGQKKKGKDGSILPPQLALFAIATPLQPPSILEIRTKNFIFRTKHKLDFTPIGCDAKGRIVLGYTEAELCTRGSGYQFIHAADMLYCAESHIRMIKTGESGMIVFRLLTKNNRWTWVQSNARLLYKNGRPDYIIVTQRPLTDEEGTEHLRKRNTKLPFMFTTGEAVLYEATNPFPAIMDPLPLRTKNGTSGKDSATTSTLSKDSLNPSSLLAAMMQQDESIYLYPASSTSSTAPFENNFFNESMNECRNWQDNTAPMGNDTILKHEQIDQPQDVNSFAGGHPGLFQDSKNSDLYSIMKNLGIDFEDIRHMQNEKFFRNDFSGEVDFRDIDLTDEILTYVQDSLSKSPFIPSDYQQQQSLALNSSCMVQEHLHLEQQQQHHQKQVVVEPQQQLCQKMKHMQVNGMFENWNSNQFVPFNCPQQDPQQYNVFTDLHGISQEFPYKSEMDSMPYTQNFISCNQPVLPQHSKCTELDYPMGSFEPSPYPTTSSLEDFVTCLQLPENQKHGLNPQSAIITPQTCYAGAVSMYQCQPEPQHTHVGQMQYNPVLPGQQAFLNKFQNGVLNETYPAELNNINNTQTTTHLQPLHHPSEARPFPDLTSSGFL
Chain of Vitamin D3 receptor (Homo sapiens) (P11473 whole entry, looked up): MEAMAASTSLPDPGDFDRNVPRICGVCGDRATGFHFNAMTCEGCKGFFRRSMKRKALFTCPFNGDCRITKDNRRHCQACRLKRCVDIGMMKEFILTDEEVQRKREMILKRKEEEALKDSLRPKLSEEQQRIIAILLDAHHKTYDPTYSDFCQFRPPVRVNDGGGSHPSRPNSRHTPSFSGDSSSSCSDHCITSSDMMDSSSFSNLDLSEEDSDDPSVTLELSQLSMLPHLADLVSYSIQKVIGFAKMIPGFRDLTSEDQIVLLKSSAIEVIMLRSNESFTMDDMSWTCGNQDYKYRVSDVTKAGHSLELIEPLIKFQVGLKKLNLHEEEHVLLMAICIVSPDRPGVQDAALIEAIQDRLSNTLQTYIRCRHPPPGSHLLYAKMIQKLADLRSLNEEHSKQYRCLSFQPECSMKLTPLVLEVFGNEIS

Take `CCCCCCCCCCCC[N+](C)(C)Cc1ccccc1`: the Potency entry in test [1] and in test [10] was “inactive” each time. Moreover, the Potency in test [2] is 59.2 µM (active); in [3], 17 µM (active) and 15 µM (active) and 26.6 µM (active); in test [4], 26.8 µM (active) and 29.7 µM (active); in test [5] it was 34 µM (active) and 18.9 µM (active) and 16.8 µM (active); in test [6] it was 27 µM (active) and 18.9 µM (active) and 23.7 µM (active); in [7], 19.1 µM (active) and 18.9 µM (active) and 15 µM (active). Further, the Potency in test [8] was 17 µM (active) and 21.2 µM (active); in test [9] it was 53.9 µM (active) and 59.7 µM (active) and 29.8 µM (active); in [11] it was 42.8 µM (active) and 53.2 µM (active); in test [12], 27 µM (active) and 29.9 µM (active) and 13.3 µM (active); in [13], 19.1 µM (active) and 15 µM (active) and 21.3 µM (active).
For `CN1CCC[C@H]1c1cccnc1`, the Potency result in test [1], in [14], in test [15], in test [3], in test [16] and in test [4] was “inactive” throughout. Moreover, the Potency entry in test [5], in [6], in test [7], in test [8], in [9] and in [10] was “inactive” throughout. In addition, the Potency result in test [11], in test [12] and in [13] was “inactive” in each case.
In the case of `CN[C@H]1CC[C@@H](c2ccc(Cl)c(Cl)c2)c2ccccc21`, the Potency result in [1] and in test [2] was “inactive” each time. The Potency was 18.8 µM (active) in [4]; 21.1 µM (active) in [6]; 23.7 µM (active) in [7]; 26.6 µM (active) in test [9]; 13.3 µM (active) in [12]; 23.9 µM (active) in test [13].
With `CCN(CC)C(=O)c1cccc(C)c1`, the Potency entry in test [1] was “inactive and 60.5 µM (active)”. In addition, the Potency entry in test [14], in test [3], in [16], in test [4], in test [5] and in test [6] was “inactive” each time. Besides, the Potency result in test [18], in test [7], in test [19], in test [8], in test [9] and in test [10] was “inactive” each time. The Potency entry in test [11], in test [12] and in test [13] was “inactive” in each case. Also, the compound was called inactive in test [17] and in test [20].
For `CC12CCC(CC1)C(C)(C)O2`, the Potency entry in test [1], in test [14], in [15], in test [3], in test [16] and in [4] was “inactive” in each case. Further, the Potency entry in test [5], in test [6], in test [18], in test [7], in test [19] and in [9] was “inactive” each time. Besides, the Potency result in test [10], in test [11], in test [12] and in [13] was “inactive” throughout. The call in test [17] and in test [20] was inactive.
In the case of `O=CC(=O)c1ccccc1`, the Potency entry in test [1], in test [14], in test [3], in [16], in test [4] and in test [6] was “inactive” in each case. Further, the Potency result in test [18], in test [7], in [8], in test [9], in test [12] and in test [13] was “inactive” in each case.
In the case of `CC(O)(P(=O)(O)O)P(=O)(O)O`, in test [1], the Potency entry is “inactive and 15.4 µM (active)”. In addition, the Potency result in [14], in [15], in [3], in test [16], in test [4] and in test [5] was “inactive” throughout. In addition, the Potency result in test [6], in test [7], in test [9], in test [12] and in test [13] was “inactive” each time.
For `Cn1c(=O)c2c(ncn2C)n(C)c1=O`, the Potency result in test [1], in [3], in [16], in [4], in test [5] and in test [6] was “inactive” throughout. Further, the Potency result in test [7], in test [8], in test [9], in test [12] and in test [13] was “inactive” in each case. The Potency entry in [2] was “inactive and 69.4 µM (active)”. Also, the compound was called inactive in [17].
